Data reported in PubChem BioAssay (NCATS).
Results filed as inconclusive are left out. The source made the active and inactive calls. Unless noted, the call rests on the fitted dose curve; in most records, active means well fitted cell-killing curve with a large enough effect; inconclusive means small, poorly fitted or top-dose-only effect, or effect the other way; inactive means no such curve, though single readings can be large or run the other way.

How the values were obtained:
[1] = Quantitative High-Throughput drug screen in 47 multiple myeloma cell lines against the NCATS MIPE library collection: VP6_DJ cell viability assay (AID 1919867); further: nearly all actives have a fitted effect of over 40% in size; further: potency means the concentration at half of the fitted maximal effect
How it was run: (§1)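 500 cells/well per myeloma line exposed to pinned MIPE 4.0 compounds for 48 h at 37 °C, 5% CO2. Viability read as ATP by CellTiter-Glo luminescence, normalised to DMSO-only (100%) and media-only (0%) wells.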

[2] = Quantitative High-Throughput drug screen in 47 multiple myeloma cell lines against the NCATS MIPE library collection: UTMC2_PLB cell viability assay (AID 1919868); settings: CellTiter-Glo ATP luminescence, 48 h; viability (% of DMSO control): at 45.8 µM (top of the series) unless noted; further: nearly all actives have a fitted effect of over 55% in size; further: potency means the concentration at half of the fitted maximal effect
How it was run: as §1

[3] = Quantitative High-Throughput drug screen in 47 multiple myeloma cell lines against the NCATS MIPE library collection: PCM6_Riken cell viability assay (AID 1919870); further: nearly all actives have a fitted effect of over 30% in size; further: potency means the concentration at half of the fitted maximal effect
How it was run: as §1

[4] = Quantitative High-Throughput drug screen in 47 multiple myeloma cell lines against the NCATS MIPE library collection: RPMI8226_ATCC cell viability assay (AID 1919871); further: nearly all actives have a fitted effect of over 30% in size; further: potency means the concentration at half of the fitted maximal effect
How it was run: as §1

[5] = Quantitative High-Throughput drug screen in 47 multiple myeloma cell lines against the NCATS MIPE library collection: KMS11_JCRBsus cell viability assay (AID 1919873); further: nearly all actives have a fitted effect of over 50% in size; further: potency means the concentration at half of the fitted maximal effect
How it was run: as §1

[6] = Quantitative High-Throughput drug screen in 47 multiple myeloma cell lines against the NCATS MIPE library collection: KMS28BM_JCRB cell viability assay (AID 1919874); further: nearly all actives have a fitted effect of over 35% in size; further: potency means the concentration at half of the fitted maximal effect
How it was run: as §1

[7] = qHTS drug screen for cell cycle checkpoint inhibitors in PARPi-resistant BRCA-mutant ovarian cancer cell lines. (AID 1963452; calls by dose curve); settings: PEO1/OlaR viability, CellTiter-Glo luminescence, 96 h, stronger effect = lower value
How it was run: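 PEO1, PEO4 and PEO1/OlaR ovarian cancer cells, 600 per well, exposed 96 h at 37C to a dilution series. Viability read by CellTiter-Glo luminescence, normalized to DMSO and empty wells; activity summarized as Z-AUC.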

[8] = Quantitative High-Throughput drug screen in 47 multiple myeloma cell lines against the NCATS MIPE library collection: OPM2_DSMZ cell viability assay (AID 1919872); further: nearly all actives have a fitted effect of over 30% in size; further: potency means the concentration at half of the fitted maximal effect
How it was run: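 Approved and investigational drugs from MIPE 4.0 were added by pin tool to 500 cells per well. After 48 hours at 37C, ATP-based CellTiter-Glo luminescence indicated remaining viability.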

[9] = Quantitative High-Throughput drug screen in 47 multiple myeloma cell lines against the NCATS MIPE library collection: PE2_PLB cell viability assay (AID 1919869); further: nearly all actives have a fitted effect of over 35% in size; further: potency means the concentration at half of the fitted maximal effect
How it was run: as §1

[10] = qHTS for identification of novel therapeutic agents for treatment of microphthalmiaassociated transcription factor (MiT) renal cell carcinoma (RCC) (AID 1963991; calls by dose curve; further: potency means the concentration at half of the fitted maximal effect;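 on z-score: curves scaled with 100% = DMSO viability and 0% = empty wells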); settings: CellTiter-Glo, 48 h; for z-score: stronger effect = lower value
How it was run: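 UOK109/UOK124/UOK145 (TFE3 fusions, three partners); 500 cells/well; MIPE v4.0, 1912 cpds, 11 conc.; 48 h, 37 C; CellTiter-Glo, 15 min RT; lum. Norm.: DMSO 100%, empty 0%.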

[11] = measured here: PEO1 parental Z-AUC
[12] = TFE3-RCC UOK109 viability, measured here: UOK109 Z-AUC
[13] = TFE3-RCC viability, measured here: UOK124 Z-AUC
[14] = TFE3-RCC viability, measured here: UOK145 Z-AUC

SMILES	Potency [1]	Potency [2]	Potency [3]	Potency [4]	Potency [5]	Potency [6]	Z-AUC [7]	Z-AUC [7, 11]	Z-AUC ([7]; measured here: PEO4 Z-AUC)	Potency [8]	Potency [9]	Potency ([10]; TFE3-RCC UOK109 viability, active = Z-AUC below -0.8 in all three lines)	z-score [10, 12]	z-score [10, 13]	z-score [10, 14]
COc1cc2nccc(Oc3ccc(NC(=O)C4(C(=O)Nc5ccc(F)cc5)CC4)cc3)c2cc1OC	3.72 µM (active)	20.9 µM (active)	2.96 µM (active)	20.9 µM (active)	20.9 µM (active)	20.9 µM (active)	-0.0071 (inactive)	0.252	-0.118						
O=C(Cc1ccc(-c2ccc(OCCN3CCOCC3)cc2)cn1)NCc1ccccc1	0.0264 µM (active)	0.0332 µM (active)	0.0264 µM (active)	0.148 µM (active)		0.0148 µM (active)	-0.749 (inactive)	-0.848	-1.63	0.0372 µM (active)					
CCC[C@H](NC(=O)C(C#N)=Cc1cccc(Br)n1)c1ccccc1	2.09 µM (active)		1.05 µM (active)	2.96 µM (active)		2.64 µM (active)				5.26 µM (active)	2.09 µM (active)				
O=c1c2ccccc2nc2n1CCc1c-2[nH]c2ccccc12	inactive	inactive	13.2 µM (active)												
CCS(=O)(=O)c1cccc(-c2cc(C(=O)NC3CCN(C)CC3)c(C)c3[nH]c4ncc(C)cc4c23)c1	0.935 µM (active)		1.66 µM (active)	5.9 µM (active)		0.833 µM (active)	-0.945 (inactive)	-0.937	-0.883	2.64 µM (active)	0.935 µM (active)				
Cc1c(CN2CCN(S(C)(=O)=O)CC2)sc2c(N3CCOCC3)nc(-c3cnc(N)nc3)nc12	0.0235 µM (active)		0.418 µM (active)	0.0166 µM (active)		0.0132 µM (active)	0.0284 (inactive)	0.564	0.402	0.105 µM (active)	0.0372 µM (active)	0.0833 µM (active)	-2.2	-2.43	-2.46
CN1CCC(CNc2ccc3ncc(-c4cccc(OC(F)(F)F)c4)n3n2)CC1	7.43 µM (active)	5.9 µM (active)	5.9 µM (active)	20.9 µM (active)	6.62 µM (active)	8.33 µM (active)	-0.465 (inactive)	-0.0601	-0.00259	23.5 µM (active)					
CC1COC2(CCN(c3nc(=O)c4cc(C(F)(F)F)cc([N+](=O)[O-])c4s3)CC2)O1 (configuration not stated)	inactive		inactive	inactive	inactive	inactive	0.328 (inactive)	0.189	0.861	inactive	inactive		1.51	0.131	0.808
